Compounds with a hit are over-represented: about 21% of the library has one in this group of screens.
Pf growth 48h – inhibits P. falciparum growth in the first generation, 48 h. P. falciparum luciferase growth in erythrocytes, 48 h. Potency, µM (series often up to 28.7 µM), for inactives: at the top dose activity change, negative = inhibition, actives largely listed as inhibitors. 310,000 tested, 5.9% active; also: potency is read from the fitted curve at half-maximal effect; % is scaled to controls: 0 for no effect and ±100 for the full control effect
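Here the parasites carry a stable luciferase gene and grow inside erythrocytes in Albumax-based RPMI medium with compound for one erythrocytic cycle. Activity is scored as loss of luminescent signal.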
Shiga inhibitor – inhibitors of Shiga toxin in Vero cells; inhibition, % at 38.7 µM; Vero cells, Shiga toxin protein synthesis inhibition reporter; 290,000 tested, 9.2% active; in the data active = inhibition mostly above about 28%, no sharp cut-off; inactive = mostly below about 43%; also: 0% is about no effect
HCV inh – inhibitors of hepatitis C virus infection; Potency, µM (series often up to 41.8 µM), for inactives: at the top dose activity change, negative = inhibition, usual class: inhibitors; 340,000 tested, 3.4% active; AID 651820; Huh7.5.1 HCVcc-Cre infection, luciferase reporter, 44 h; also: potency is read from the fitted curve at half-maximal effect; % is scaled to controls: 0 for no effect and ±100 for the full control effect
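Antiviral activity was scored by luciferase reporter output from cells infected with HCVcc-Cre (~0.5 moi) in presence of compound, 44 h infection period, cells seeded 1,000/well 4 h prior.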
HCMV antiviral – blocks human cytomegalovirus replication; 410,000 tested, 4.5% active; activity change, negative = inhibition, % at 57.5 µM; HFF cells, HCMV-luciferase reporter, 72 h; hits give low values; in the data active = activity change below about -60%; inconclusive = no clear call, values can overlap the other calls; inactive = above about -39%; also: % is scaled to controls: 0 for no effect and ±100 for the full control effect
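HFF cells seeded 16 h at 37C, treated with compounds, infected with luciferase-reporter HCMV at MOI 1 PFU/cell; luciferase read at 72 h post infection, normalized to buffer-only and Salinomycin controls.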
CHX counter – counter-screen for Shiga toxin inhibitors: cycloheximide protein synthesis inhibition; cell reporter, cycloheximide protein synthesis inhibition counterscreen; max response, %; 300,000 tested, 12% active; AID 2314; in the data active = max response mostly above about 13%, no sharp cut-off; inactive = mostly below about 14%; also: read at 38.3 µM for the half of the compounds with a filed dose; 0% is about no effect
Pf growth 96h – inhibits malaria parasite growth, 96 h; AID 504834; P. falciparum luciferase reporter growth, 96 h; 320,000 tested, 6.9% active; Potency, µM (doses to about 28.7 µM), for inactives: at the top dose activity change, negative = inhibition, most hits filed as inhibitors; also: potency is read from the fitted curve at half-maximal effect; % is scaled to controls: 0 for no effect and ±100 for the full control effect
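Readout is luminescence from an integrated firefly luciferase in P. falciparum. Red cells, 2% hematocrit and 0.05% parasitemia final, were cultured with compound through two parasite generations (96 hours) at 37 C, 5% CO2.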
* marks the source's active call; other numbers are inactive results; i = inactive; ? = inconclusive; . = no result given; [ ] = remark or other dose. Unless noted, calls follow the shape of the dose curve; as a rule, active = well fitted inhibition curve with a large enough effect; inconclusive = small, poorly fitted or top-dose-only effect, or another doubt; inactive = no such curve, though single readings can be large or run the other way.

SMILES	Pf growth 48h	Shiga inhibitor	HCV inh	HCMV antiviral	CHX counter	Pf growth 96h
Cc1ccccc1OCC(=O)Nc1ccc(NC(=O)c2ccco2)cc1	3.4%	2.8	?	-79.7*	-2.2	?
CC(C)c1ccc(S(=O)(=O)Nc2ccc3oc4c(c3c2)C(=O)CC(C)(C)C4)cc1	.	.	.	-7.6	.	.
O=C(N/N=C/c1ccc(O)c([N+](=O)[O-])c1)c1ccncc1	18.7%	-11.3	0.3%	-7.8	0.6	1.9%
CN1CCN(c2ccc(Cl)cc2NC(=O)/C=C/c2cccc(F)c2)CC1	9.28µM*	-23.7	?	25.8	3.0	?
O=C1c2ccccc2C(=O)c2c1cccc2N1CCCC1	65.8%	56.0*	?	4.9	43.3*	0.0%
CCC(CC)C(=O)Nc1ccc(Sc2ccc([N+](=O)[O-])cc2)cc1	7.38µM*	-4.3	?	-96.3*	6.0	?
Nc1ccc(C23CC4CC(CC(O)(C4)C2)C3)cc1	21.1%	23.7	-3.9%	-14.7	27.5*	34.6%
COC(=O)CN1C(=O)C(C)(C)c2cc(S(=O)(=O)Nc3ccc(C(C)C)cc3)ccc21	.	.	.	9.9	.	.
O=[N+]([O-])c1cccc(-c2ccc(/C=N/Nc3nc(N4CCCCC4)nc(N4CCCCC4)n3)o2)c1	2.33µM*	-12.7	11.2µM*	-6.4	5.9	11.1%
COc1ccccc1NC(=O)C(C)N1CCN(C/C=C/c2ccccc2)CC1 (stereo not given)	13.1µM*	-26.1	-21.7%	-0.7	0.2	17.3%
O=C1CC[C@H](O)CCN1[C@H](CSc1ccccc1)Cc1ccccc1	?	6.7	?	-32.8	4.9	?
COc1cc(NC(=O)CCS(=O)(=O)c2nc(-c3cccs3)cc(C(F)(F)F)n2)cc(OC)c1OC	?	.	.	-98.4*	.	0.0%
CCn1c(SCC(=O)Nc2nc(C)cs2)nnc1-c1ccoc1C	.	-15.3	-6.1%	20.5	4.4	3.3%
Cc1cc(O)c2c(CN3CCN(Cc4ccccc4)CC3)cc(=O)oc2c1	?	-2.4	?	3.1	0.9	8.28µM*
Cc1cccn2c(=O)c(C(=O)NC3CCCCC3C)c(O)nc12 (stereo not given)	13.1µM*	.	?	?	.	?
O=C(NCc1ccco1)Nc1ccc(OC(F)(F)F)cc1	?	20.1	-15.6%	-15.1	17.8*	?
CCOc1ccc(NC(=O)CC2SC(=O)N(c3ccccc3)C2=O)cc1 (stereo not given)	39.5%	43.8*	23.8%	19.6	20.7*	?
CCCN1CN=C(Nc2nc3ccccc3o2)NC1	84.6%	129.5*	7.8%	72.0	32.3*	44.4%
Cc1cc(SCC(=O)NN)c2cc(Br)ccc2n1	14.7µM*	1.7	2.9%	-66.5*	-1.8	?
C=CCOc1ccc2c(=O)n(C)c3ccccc3c2c1	.	7.5	.	.	8.6	.
COc1ccc(C(Nc2ccccc2)P(=O)(Oc2ccccc2)Oc2ccccc2)cc1 (stereo not given)	?	56.5*	15.5%	-6.6	27.7*	0.0%
Cc1ccc(-n2ncc3c(N4CCN(C)CC4)ncnc32)cc1C	.	.	.	24.0	.	.
Cc1cc(C2=CC(C)(c3cc(C)oc3C)Nc3nc(C(F)(F)F)nn32)c(C)o1 (stereo not given)	9.28µM*	41.0*	.	.	28.4*	2.4%
CCC(C)C(NC(=O)C(Cc1ccc(O)cc1)NC(=O)C(N)C(C)C)C(=O)NC(Cc1cnc[nH]1)C(=O)N1CCCC1C(=O)NC(Cc1ccccc1)C(=O)O (stereo not given)	.	29.1	.	.	-3.1	.
NCCc1nnc(SCc2ccccc2)o1	10.9%	-21.2	0.3%	-3.1	-5.9	.
SMILES	Pf growth 48h	Shiga inhibitor	HCV inh	HCMV antiviral	CHX counter	Pf growth 96h
CCN(c1ccccc1)c1nnc(NC(=O)Nc2cccc(Br)c2)s1	.	.	.	-9.8	.	.
CC(C)NC(=O)c1cc2cc(Br)ccc2oc1=O	?	86.5*	-1.4%	1.9	29.7*	7.3%
CCN(CC)C(=O)Oc1cc(COC)nc(-c2ccccc2)n1	10.4µM*	-11.6	10.2%	0.3	1.1	?
O=C(COc1ccccc1)Nc1ccc(Cl)cc1Cl	117.7%	92.6*	.	.	52.8*	136.7%
CCN1C(=O)[C@H]2[C@@H](c3ccc(-c4ccc(C(C)=O)cc4)c(OC)c3)N3CCCC[C@@]3(C(=O)OC)[C@H]2C1=O	.	.	-15.0%	-2.8	.	.
COc1ccnc(CSC(N)=Nc2cccc(C(F)(F)F)c2)c1	?	42.0	36.4%	?	24.6*	?
CN(C)S(=O)(=O)c1ccc(N2CCCC2)c(C(=O)Nc2nc3ccccc3s2)c1	17.7%	47.5*	?	6.8	14.1	-12.5%
Cc1nonc1NC(=O)CSc1nc(C2CCCCC2)nc2ccccc12	?	-19.0	?	-88.3*	5.2	3.5%[5.75 µM]
O=C(NNC1CC(=O)N(c2cccc(Cl)c2)C1=O)c1cccs1 (stereo not given)	7.5%	38.8*	25.2%	38.6	11.2	8.3%
COc1ccc([C@@H]2[C@@H](C(=O)N3CCOCC3)CC(=O)N2C(=O)C2CC2)cc1	.	.	.	11.4	.	.
O=[N+]([O-])c1cccc(-c2ccc(SCc3ccccn3)nn2)c1	86.3%	56.4*	8.9%	30.4	36.5*	0.3%
Cc1cccc2cc(C#N)c(SCC#N)nc12	33.1%	-3.9	3.6%	-66.7*	-2.9	-13.1%
CCOc1cc(OCC)c(C(=O)CCC(=O)O)cc1OCC	?	.	.	.	.	2.39µM*
O=c1cc(N2CCN(c3ccccc3Cl)CC2)[nH]c(=O)n1Cc1ccc(F)cc1	54.2%	14.7	-29.7%	-30.2	-3.2	18.1%
CC(CN1CCCCC1)OC(=O)c1cccc(F)c1 (stereo not given)	31.5%	28.2*	?	-14.5	18.0*	10.9%
Cc1cc(C)nc(SCC(=O)NC2=NN=C(c3ccc(Br)cc3)CS2)n1	?	-16.0	?	-91.7*	-3.2	?
Cc1nn(-c2ccccc2)c2c1C(c1cccnc1)N1C=C(S(=O)(=O)N3CCCCC3)C=CC1=N2 (stereo not given)	1.85µM*	10.6	13.7%	28.4	-1.7	52.7%
CCN1CCN(c2c(Cl)cccc2NC(=O)c2ccc([N+](=O)[O-])o2)CC1	.	.	.	-97.3*	.	.
C[C@]12CCC(=O)CC1CCC1C2CC[C@]2(C)C(OC(=O)CCC(=O)O)CCC12 (stereo not given in full)	18.6%	-15.3	27.2%	3.6	-3.2	22.0%
CCCCCCCCCCCCCCCCn1cc[n+](Cc2ccccc2)c1C	.	-23.2	.	.	-7.9	.
CC(=O)N(C)C1=C(O)c2ccccc2C(=O)C1=O	4.0%	18.4	29.1%	45.9	-4.6	?
Cn1ccc(NC(=O)CCl)n1	?	23.4	?	-99.0*	29.5*	-21.6%
Cc1ccc(Cl)cc1NS(=O)(=O)c1ccccc1	.	.	7.9%	-19.7	.	.
COc1ccc(S(=O)(=O)NC(C(=O)NCCc2ccccn2)C(C)C)cc1 (stereo not given)	0.6%	-14.9	20.9%	-66.5*	-1.5	-2.4%
Cc1ccc2nc3ccc(N4CCN(C)CC4)nn3c(=O)c2c1	174.6%	57.3*	2.2%	222.0	32.3*	102.5%
